Test results from PubChem BioAssay (NCATS).
A number with no mark means an inactive call. Results filed as inconclusive are left out. Where a call stands in place of a potency, no number is given. Calls of active or inactive are those of the source. Unless noted, the call rests on the fitted dose curve; in most records, active means well fitted curve in the direction sought with a large enough effect; inconclusive means small, poorly fitted or top-dose-only effect, or another doubt; inactive means no such curve, though single readings can be large; an effect the other way counts as inactive or inconclusive.

Columns and labels:
[1] = target: Tumor susceptibility gene 101 protein (Homo sapiens) (UniProt Q99816); test: qHTS Assay for Iinhibitors of HIV-1 Budding by Blocking the Interaction of PTAP/TSG101: Hit Validation (AID 651600); further: nearly all actives have a fitted effect of over 70% in size; further: potency means the concentration at half of the fitted maximal effect
Sequence of Tumor susceptibility gene 101 protein (Homo sapiens) (Q99816 whole entry, looked up, the tested form may be a part): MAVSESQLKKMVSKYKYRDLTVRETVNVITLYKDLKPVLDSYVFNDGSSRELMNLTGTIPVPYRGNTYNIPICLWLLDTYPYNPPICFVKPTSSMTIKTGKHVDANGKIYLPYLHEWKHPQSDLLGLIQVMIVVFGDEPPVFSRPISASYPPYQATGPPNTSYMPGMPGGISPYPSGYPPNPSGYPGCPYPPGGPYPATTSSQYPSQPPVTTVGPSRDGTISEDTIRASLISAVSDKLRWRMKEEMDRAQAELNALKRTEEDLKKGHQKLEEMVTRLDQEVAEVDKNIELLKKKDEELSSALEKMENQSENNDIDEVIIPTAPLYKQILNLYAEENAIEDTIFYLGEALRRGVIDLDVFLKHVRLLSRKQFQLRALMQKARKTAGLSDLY
Procedure, shortened: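 Tsg101 binding domain 10 uM + FITC-PTAP peptide 50 nM (final), 10 mM HEPES pH 7.5/0.15 M NaCl/0.01% Tween 20/3 mM EDTA/0.1 mM TCEP; 20 min RT; FP read, FITC filters.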

[2] = target: Rap guanine nucleotide exchange factor 3 (Homo sapiens) (UniProt O95398); test: Confirmatory qHTS for antagonist of cAMP-regulated guanine nucleotide exchange factor 3 (EPAC1) (AID 1645880); details: EPAC1 Rap1B-BODIPY-GDP exchange, fluorescence; activity, negative = inhibition: at 115 µM (top of the series); further: nearly all actives have a fitted effect of over 55% in size; further: potency means the concentration at half of the fitted maximal effect
Sequence of Rap guanine nucleotide exchange factor 3 (Homo sapiens) (O95398 whole entry, looked up): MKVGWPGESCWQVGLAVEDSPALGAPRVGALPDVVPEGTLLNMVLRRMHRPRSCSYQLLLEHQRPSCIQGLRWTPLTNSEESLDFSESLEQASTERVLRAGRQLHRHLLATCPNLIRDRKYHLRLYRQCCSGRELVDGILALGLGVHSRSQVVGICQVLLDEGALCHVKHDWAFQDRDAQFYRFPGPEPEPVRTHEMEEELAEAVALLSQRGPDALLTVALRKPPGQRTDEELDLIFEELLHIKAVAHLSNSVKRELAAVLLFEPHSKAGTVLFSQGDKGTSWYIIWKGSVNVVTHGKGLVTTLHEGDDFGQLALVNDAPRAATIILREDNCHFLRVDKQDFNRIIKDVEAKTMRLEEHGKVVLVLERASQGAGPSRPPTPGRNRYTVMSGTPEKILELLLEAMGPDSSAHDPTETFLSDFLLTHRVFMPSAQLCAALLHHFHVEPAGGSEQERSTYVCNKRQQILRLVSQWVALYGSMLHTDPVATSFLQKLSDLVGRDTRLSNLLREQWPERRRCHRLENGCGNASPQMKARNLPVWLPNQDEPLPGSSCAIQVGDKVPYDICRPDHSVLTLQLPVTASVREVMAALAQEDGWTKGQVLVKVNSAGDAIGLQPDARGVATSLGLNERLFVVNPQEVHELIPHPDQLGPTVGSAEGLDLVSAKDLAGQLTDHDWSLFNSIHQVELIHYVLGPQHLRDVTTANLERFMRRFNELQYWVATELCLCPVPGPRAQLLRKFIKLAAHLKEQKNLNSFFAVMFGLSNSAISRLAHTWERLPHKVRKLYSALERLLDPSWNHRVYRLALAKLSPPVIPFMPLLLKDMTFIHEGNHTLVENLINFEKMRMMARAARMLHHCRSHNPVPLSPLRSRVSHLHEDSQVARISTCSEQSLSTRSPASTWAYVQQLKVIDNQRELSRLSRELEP
Procedure, shortened: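 Nucleotide exchange uses 100 nM EPAC1, 250 nM RAP1B-BODIPY-GDP and 50 uM GDP, with compounds in a concentration-titration series. After 5 min at room temperature, fluorescence (480 nm ex/540 nm em) is read every 5 min for 30 min. Data are normalized to control ATA and DMSO.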

[3] = target: Rap guanine nucleotide exchange factor 4 (Homo sapiens) (UniProt Q8WZA2); test: Confirmatory qHTS for antagonist of cAMP-regulated guanine nucleotide exchange factor 4 (EPAC2) (AID 1645885); further: nearly all actives have a fitted effect of over 25% in size; further: potency means the concentration at half of the fitted maximal effect
Sequence of Rap guanine nucleotide exchange factor 4 (Homo sapiens) (Q8WZA2 whole entry, looked up): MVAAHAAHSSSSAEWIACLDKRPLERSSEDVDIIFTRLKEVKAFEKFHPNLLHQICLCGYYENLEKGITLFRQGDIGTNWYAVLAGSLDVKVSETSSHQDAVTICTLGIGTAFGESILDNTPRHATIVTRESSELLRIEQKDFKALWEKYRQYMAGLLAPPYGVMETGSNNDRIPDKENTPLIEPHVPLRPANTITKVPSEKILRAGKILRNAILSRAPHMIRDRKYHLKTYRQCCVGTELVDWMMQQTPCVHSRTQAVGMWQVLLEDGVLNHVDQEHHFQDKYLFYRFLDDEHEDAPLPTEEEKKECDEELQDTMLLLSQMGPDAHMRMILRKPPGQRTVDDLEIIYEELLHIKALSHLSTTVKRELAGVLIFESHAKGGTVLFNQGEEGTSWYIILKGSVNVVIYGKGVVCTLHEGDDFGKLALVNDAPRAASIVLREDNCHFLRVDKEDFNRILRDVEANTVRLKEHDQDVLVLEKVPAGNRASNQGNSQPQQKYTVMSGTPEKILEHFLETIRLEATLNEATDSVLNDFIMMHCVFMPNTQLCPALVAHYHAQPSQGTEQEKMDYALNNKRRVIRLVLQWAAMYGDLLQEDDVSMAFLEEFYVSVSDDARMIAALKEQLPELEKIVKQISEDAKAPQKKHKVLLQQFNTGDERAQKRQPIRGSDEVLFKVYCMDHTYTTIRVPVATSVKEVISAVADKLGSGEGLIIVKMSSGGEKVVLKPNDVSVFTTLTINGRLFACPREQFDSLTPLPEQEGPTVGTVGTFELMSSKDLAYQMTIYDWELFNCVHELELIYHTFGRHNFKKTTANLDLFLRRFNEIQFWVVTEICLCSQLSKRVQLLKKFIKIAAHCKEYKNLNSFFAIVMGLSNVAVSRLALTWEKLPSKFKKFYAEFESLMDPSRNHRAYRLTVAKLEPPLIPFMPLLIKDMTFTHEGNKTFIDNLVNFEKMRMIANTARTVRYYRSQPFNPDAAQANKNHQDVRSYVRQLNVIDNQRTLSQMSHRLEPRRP

[4] = target: Rap guanine nucleotide exchange factor 3 (Homo sapiens) (UniProt O95398); test: Counterscreen qHTS for antagonist of cAMP-regulated guanine nucleotide exchange factor 3 (EPAC1) (AID 1645888);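 further: fluorescence loss as bound BODIPY-GDP is released from Rap1B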
Procedure, shortened: (§1)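 Rap1B-BODIPY-GDP 250 nM + GDP 50 uM; cpds 7-pt, final 9.74 nM–152 uM (activator mode) or from 7.32 nM upwards (inhibitor mode); RT; FI 480/540 nm at 5 and 30 min, then ± cAMP, reread.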

[5] = target: Rap guanine nucleotide exchange factor 3 (Homo sapiens) (UniProt O95398); test: Counterscreen qHTS for agonist of cAMP-regulated guanine nucleotide exchange factor 3 (EPAC1) (AID 1645889); further: potency means the concentration at half of the fitted maximal effect; nearly all actives have a fitted effect of over 40% in size
Procedure, shortened: as §1

[6] = target: Lysosomal acid glucosylceramidase (Homo sapiens) (UniProt P04062); test: Glucocerebrosidase-p2 (AID 348; in the data active means potency below about 10 µM; further: potency means the concentration at half of the fitted maximal effect); details: purified GBA, blue fluorogenic substrate, 40 min
Sequence of Lysosomal acid glucosylceramidase (Homo sapiens) (P04062 whole entry, looked up): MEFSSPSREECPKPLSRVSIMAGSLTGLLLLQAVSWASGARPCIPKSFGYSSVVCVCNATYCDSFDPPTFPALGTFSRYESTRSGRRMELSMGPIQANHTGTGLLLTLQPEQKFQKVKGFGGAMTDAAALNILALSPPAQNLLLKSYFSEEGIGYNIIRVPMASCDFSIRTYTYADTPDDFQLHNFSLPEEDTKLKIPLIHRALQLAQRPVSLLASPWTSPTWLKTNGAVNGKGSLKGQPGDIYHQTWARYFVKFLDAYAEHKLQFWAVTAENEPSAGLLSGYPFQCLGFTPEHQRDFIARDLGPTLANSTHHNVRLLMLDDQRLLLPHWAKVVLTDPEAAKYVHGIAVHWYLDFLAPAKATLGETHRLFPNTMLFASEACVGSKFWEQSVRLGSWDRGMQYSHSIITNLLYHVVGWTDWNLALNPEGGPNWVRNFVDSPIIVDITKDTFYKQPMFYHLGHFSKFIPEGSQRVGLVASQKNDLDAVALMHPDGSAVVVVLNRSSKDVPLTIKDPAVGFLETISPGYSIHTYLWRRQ
Procedure, shortened: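 Compounds titrated from 0.6 nM upwards against 0.2 nM enzyme in pH 5.9 citric acid/KH2PO4, taurocholate, tween-20; blue fluorogenic substrate 80 uM, 40 min room temperature, stopped and read Ex 365/Em 440 for AC50.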

[7] = target: Cytochrome P450 1A2 (Homo sapiens) (UniProt P05177); test: p450-cyp1a2 (AID 410; calls by dose curve; further: potency means the concentration at half of the fitted maximal effect)
Sequence of Cytochrome P450 1A2 (Homo sapiens) (P05177 whole entry, looked up): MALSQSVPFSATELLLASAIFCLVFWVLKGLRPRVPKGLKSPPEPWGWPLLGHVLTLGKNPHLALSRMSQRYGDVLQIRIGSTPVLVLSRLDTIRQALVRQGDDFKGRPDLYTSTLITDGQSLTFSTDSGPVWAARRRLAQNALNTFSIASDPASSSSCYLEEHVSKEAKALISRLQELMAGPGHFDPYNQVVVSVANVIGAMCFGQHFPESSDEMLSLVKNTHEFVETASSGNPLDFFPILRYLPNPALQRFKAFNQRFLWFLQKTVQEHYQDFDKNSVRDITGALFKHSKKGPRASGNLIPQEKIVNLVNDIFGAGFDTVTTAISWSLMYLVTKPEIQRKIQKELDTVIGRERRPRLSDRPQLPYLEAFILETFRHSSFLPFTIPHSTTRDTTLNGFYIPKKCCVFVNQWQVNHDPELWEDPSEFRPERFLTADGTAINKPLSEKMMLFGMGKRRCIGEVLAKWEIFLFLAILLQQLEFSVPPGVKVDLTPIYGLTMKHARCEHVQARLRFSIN
Procedure, shortened: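 Luminescent readout of luciferin formed from Luciferin-ME by human CYP1A2; data normalized against complete inhibition by 57 uM furafylline. Enzyme 20nM, substrate 100uM at Km, 100mM KPO4 buffer, 60 min reaction at room temperature.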

[8] = NFAT Signaling Pathway (AID 444; active means well fitted curve in either direction with a large enough effect, not every such curve was filed as active;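 further: carbachol stimulus at about its EC50 of 1 µM final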); details: Jurkat NFAT-bla M1, carbachol, beta-lactamase ratio, 5 h; at 7.69 µM (top of the series) unless noted
Procedure, shortened: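 Read-out: CCF4 FRET ratio (460 nm/530 nm) after 1 h RT dye loading, used for %activity and AC50 from titration series. Cells: Jurkat NFAT-β-lactamase/M1 line, treated with compound plus 1 uM carbachol for 5 h, 37 °C.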

[9] = Stat Signaling Pathway (AID 446; active means well fitted curve in either direction with a large enough effect, not every such curve was filed as active;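 further: ME-180 cervical cancer cells given 40 pM IL-6 alongside compound; SIE-controlled beta-lactamase reporter measured as 460/530 nm FRET emission ratio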)
Procedure, shortened: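 Reporter line: ME-180 cervical carcinoma, SIE-beta-lactamase. Treatment: compound with 40 pM IL-6, 5 hrs, 37 C, in low-serum OPTI-MEM with 10 mM HEPES pH 7.3. Detection: 460/530 nm fluorescence.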

[10] = target: Glucocorticoid receptor (Homo sapiens) (UniProt P04150); test: GR-GFP Redistribution (AID 450;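 active means compounds whose dose series gives a full or clear partial fitted curve of increased nuclear translocation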; further: potency means the concentration at half of the fitted maximal effect); details: U2OS GR-GFP nuclear translocation, laser cytometry, 2 h
Sequence of Glucocorticoid receptor (Homo sapiens) (P04150 whole entry, looked up, the tested form may be a part): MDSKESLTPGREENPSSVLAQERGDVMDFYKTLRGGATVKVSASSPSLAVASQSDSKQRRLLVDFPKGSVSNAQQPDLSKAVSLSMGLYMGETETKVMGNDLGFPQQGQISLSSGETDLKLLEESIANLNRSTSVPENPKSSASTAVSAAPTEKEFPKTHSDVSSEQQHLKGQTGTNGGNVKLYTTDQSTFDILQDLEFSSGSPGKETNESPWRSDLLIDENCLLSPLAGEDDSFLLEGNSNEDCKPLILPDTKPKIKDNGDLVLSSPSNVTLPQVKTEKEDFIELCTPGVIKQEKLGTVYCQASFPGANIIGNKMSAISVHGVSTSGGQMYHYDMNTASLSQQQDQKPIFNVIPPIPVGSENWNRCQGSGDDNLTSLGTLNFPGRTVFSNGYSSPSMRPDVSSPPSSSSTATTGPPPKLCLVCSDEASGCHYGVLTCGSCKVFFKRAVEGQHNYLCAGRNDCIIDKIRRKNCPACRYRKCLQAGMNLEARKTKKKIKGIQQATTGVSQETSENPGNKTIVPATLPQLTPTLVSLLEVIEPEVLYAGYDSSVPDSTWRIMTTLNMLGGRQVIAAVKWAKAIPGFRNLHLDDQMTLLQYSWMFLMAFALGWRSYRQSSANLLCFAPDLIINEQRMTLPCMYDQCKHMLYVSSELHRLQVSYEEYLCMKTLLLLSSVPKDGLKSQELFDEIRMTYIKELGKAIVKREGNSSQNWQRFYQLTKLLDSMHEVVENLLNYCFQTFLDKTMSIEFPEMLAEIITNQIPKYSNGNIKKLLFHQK

[11] = target: Glucocorticoid receptor (Homo sapiens) (UniProt P04150); test: GR-EFC Redistribution (AID 451; calls by dose curve; further: potency means the concentration at half of the fitted maximal effect); details: CHO-K1 GR-EFC translocation, beta-gal luminescence, 2 h
Procedure, shortened: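 Translocation of GR-ED fusion to nuclear EA restores b-gal, read by luminescence after 1 h room-temperature detection. Engineered CHO-K1 biosensor cells, 1,000/well, exposed 2 h at 37 C to titrations up to 46 uM final.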

[12] = target: Mitogen-activated protein kinase 10 (Mus musculus) (UniProt Q61831); test: JNK3 AlphaScreen Assay (AID 530; active means well fitted curve in either direction with a large enough effect, not every such curve was filed as active;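 further: kinase came from lysate of stimulated human HepG2 cells; signal reports phosphorylation of biotinylated GST-cJun 1-79 at Ser73 with 10 µM ATP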)
Procedure, shortened: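 Compound titrations were preincubated 15 minutes at room temperature with substrate, antibody and pre-activated JNK3-containing HepG2 lysate. Reactions were started with 10 uM ATP and stopped with EDTA-containing bead buffer for AlphaScreen detection.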

[13] = target: 3',5'-cyclic-AMP phosphodiesterase 4B (Homo sapiens) (UniProt Q07343); test: qHTS Assay for Inhibitors of PDE-IV (AID 607; active means well fitted activation curve with a large enough effect in the main read-out, with a control signal flat, not every such curve was filed as active)
Procedure, shortened: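 Cell-based read-out of cAMP via a modified cyclic nucleotide-gated channel and membrane potential dye (535/590 nm) in HEK293 cells expressing PDE4 endogenously. Compounds tested up to 22.9 uM final; 100 uM RO 20-1724 reference.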

[14] = target: Cytochrome P450 2C9 (Homo sapiens) (UniProt P11712); test: qHTS Assay for Inhibitors and Substrates of Cytochrome P450 2C9 (AID 883); further: nearly all actives have a fitted effect of over 60% in size
Procedure, shortened: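 Turnover of Luciferin-H (100uM, KM) by 10nM human CYP2C9 was measured over 60 min at 37C with NADPH regeneration; inhibitors and some substrates reduce luminescence. Data normalized to sulphaphenazole 57uM.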

[15] = target: Cytochrome P450 3A4 (Homo sapiens) (UniProt P08684); test: qHTS Assay for Inhibitors and Substrates of Cytochrome P450 3A4 (AID 884); further: potency means the concentration at half of the fitted maximal effect; nearly all actives have a fitted effect of over 50% in size
Sequence of Cytochrome P450 3A4 (Homo sapiens) (P08684 whole entry, looked up): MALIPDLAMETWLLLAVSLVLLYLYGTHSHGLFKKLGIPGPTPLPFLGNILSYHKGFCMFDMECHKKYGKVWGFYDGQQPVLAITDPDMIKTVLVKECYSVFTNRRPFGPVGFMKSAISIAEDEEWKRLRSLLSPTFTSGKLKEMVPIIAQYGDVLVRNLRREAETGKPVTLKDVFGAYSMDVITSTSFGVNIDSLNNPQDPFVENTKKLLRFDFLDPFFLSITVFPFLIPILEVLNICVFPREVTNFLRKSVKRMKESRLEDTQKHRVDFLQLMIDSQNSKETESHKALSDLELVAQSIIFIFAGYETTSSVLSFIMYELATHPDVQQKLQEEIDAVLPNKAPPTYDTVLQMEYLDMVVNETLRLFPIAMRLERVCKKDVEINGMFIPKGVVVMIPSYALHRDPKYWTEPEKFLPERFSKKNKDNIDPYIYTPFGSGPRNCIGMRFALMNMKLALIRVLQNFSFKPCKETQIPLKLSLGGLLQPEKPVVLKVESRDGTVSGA
Procedure, shortened: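 20 nM human CYP3A4 with 25 uM Luciferin-PPXE (at KM) in 200 mM KPO4, preincubated 10 min with compound; NADPH regeneration started a 60 min RT reaction. Luciferin detected by luminescence, normalized to 57 uM ketoconazole as full inhibition.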

[16] = target: Cytochrome P450 3A4 (Homo sapiens) (UniProt P08684); test: qHTS Assay for Activators of Cytochrome P450 3A4 (AID 885); further: nearly all actives have a fitted effect of over 65% in size
Procedure, shortened: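 Signal was normalized against complete inhibition by 57 uM ketoconazole. The reaction used 20nM CYP3A4 with 25uM Luciferin-PPXE, 10-min compound preincubation and a 60-min NADPH-supported step at RT.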

[17] = target: Rap guanine nucleotide exchange factor 3 (Homo sapiens) (UniProt O95398); test: Confirmatory qHTS for agonist of cAMP-regulated guanine nucleotide exchange factor 3 (EPAC1) (AID 1645881);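 further: EPAC1 catalysed release of BODIPY-GDP from Rap1B seen as fluorescence loss; nearly all actives have a fitted effect of over 75% in size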
[18] = target: Rap guanine nucleotide exchange factor 4 (Homo sapiens) (UniProt Q8WZA2); test: Confirmatory qHTS for agonist of cAMP-regulated guanine nucleotide exchange factor 4 (EPAC2) (AID 1645884);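 further: nucleotide exchange releases bodipy-GDP from Rap1 and this lowers its fluorescence; nearly all actives have a fitted effect of over 65% in size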

## Cc1c2ccccc2nc2c(F)c(NCCO)c(F)c(F)c12
[1]
  Potency: 8.19 µM (active)
[2]
  Potency: inactive
[3]
  Potency: inactive

## O=[N+]([O-])c1c(Nc2ccccn2)cc(Cl)c2nonc12
[2]
  Potency: inactive
[4]
  Potency: inactive

## CCCCn1nnnc1C(c1cc2ccccc2o1)N1CCCCC1 (stereo not drawn)
[2]
  Potency: inactive
[4]
  Potency: inactive

## CN1CC=C2C(C#N)=C(N)C(C#N)(C#N)C(c3ccsc3)C2C1 (stereo not drawn)
[2]
  Potency: inactive
[4]
  Potency: inactive

## CCN(CC)c1ccc(/C=C/C(=O)c2ccc(Br)cc2)cc1
[1]
  Potency: inactive
[2]
  Potency: inactive
[3]
  Potency: inactive
[4]
  activity change, negative = inhibition: 192% [at 30.8 µM]
[5]
  Potency: 14.1 µM (active)

## O=C(OCCN1C(=O)c2cccc3c(N4CCOCC4)ccc(c23)C1=O)c1ccc(Cl)cc1Cl
[1]
  Potency: 4.61 µM (active)
[2]
  Potency: inactive
[3]
  Potency: inactive
[4]
  activity change, negative = inhibition: 68.2% [at 30.8 µM]

## COc1cccc(/C(O)=C/c2nc3ccc(C(=O)NCCc4ccc(Cl)cc4)cc3[nH]c2=O)c1
[1]
  Potency: inactive
[2]
  Potency: inactive
[3]
  Potency: inactive
[4]
  Potency: inactive

## COc1cccc(Nc2ncc3nc(-c4ccc(F)cc4)c(=O)n(CCC#N)c3n2)c1
[6]
  Potency: > 11.4 µM
[7]
  Potency: 3.98 µM (active)
[8]
  activity change, negative = inhibition: -6.29%
[9]
  outcome: inactive
[10]
  Potency: > 9.22 µM
[11]
  Potency: > 46 µM
[12]
  Potency: inactive
[13]
  Potency: inactive
[14]
  Potency: inactive
[15]
  Potency: 3.16 µM (active)
[16]
  outcome: inactive
[2]
  Potency: inactive
[3]
  Potency: inactive

## Cc1cc(/C=C2\SC(=S)N(Cc3ccco3)C2=O)c(C)n1-c1cccnc1
[1]
  Potency: 25.9 µM (active)
[2]
  Potency: inactive
[3]
  Potency: 84.9 µM (active)
[4]
  Potency: inactive

## O=[N+]([O-])/C=C/c1cn(Cc2ccc(Cl)cc2)c2ccccc12
[2]
  Potency: inactive
[4]
  Potency: inactive

## CCCCN1C(=O)/C(=C/C=C2/CC(C)(C)CN2C)SC1=S
[2]
  Potency: inactive
[4]
  Potency: inactive

## CC(C)CCN1C(=O)c2cccc3c(N)ccc(c23)C1=O
[1]
  Potency: 16.3 µM (active)
[2]
  Potency: inactive
[3]
  Potency: inactive
[4]
  activity change, negative = inhibition: 154% [at 30.8 µM]
[5]
  Potency: 12.6 µM (active)

## CCOc1ccc(-c2nn(-c3ccccc3)cc2/C=C2\SC(=S)N(C3CCS(=O)(=O)C3)C2=O)cc1 (stereo not drawn)
[2]
  Potency: inactive
[4]
  Potency: inactive

## O=C1CCN2C=Nc3cccc4ccc1c2c34
[1]
  Potency: 6.51 µM (active)
[2]
  Potency: inactive
[3]
  Potency: inactive
[4]
  activity change, negative = inhibition: 142% [at 30.8 µM]
[5]
  Potency: 11.2 µM (active)

## O=c1c(/C=C(\O)c2ccccc2)nc2ccccc2n1-c1ccccc1
[1]
  Potency: 16.3 µM (active)
[2]
  Potency: inactive
[3]
  Potency: inactive
[4]
  activity change, negative = inhibition: -1.75% [at 30.8 µM]

## Fc1ccc(Nc2cncc(-c3ccsc3)c2)cc1Cl
[2]
  Potency: 75.7 µM (active)
[4]
  Potency: inactive

## CCOc1cc(S(=O)(=O)Nc2ccccc2CC)ccc1Cl
[17]
  Potency: inactive
[18]
  activation: 8.65% [at 17.1 µM, percent relative to cAMP agonist control]
